Conditions in all cases: concentration: 10 µM; 24 h
In experiment [1] the test system is HCC1569. As to the kind of experiment: cell number relative to DMSO (% of DMSO); higher = more cells (less growth inhibition / toxicity). The method, boiled down: (§1)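 For HCC1569 and TDF cells, compounds at 10 µM were applied for 24 h at 37 °C in triplicate in 384-well plates. Cells were fixed in 3.7% formaldehyde, stained for H1.0 and with DAPI, and imaged at ×10 over six fields per well. The endpoint, H1.0 nuclear intensity or cell number, is shown as percent of the plate control using the median of replicates. Positional effects were smoothed for HCC1569 only.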

The test system of experiment [2] is TDF. Described as above. The method, boiled down: as §1
Experiment [3] relates to TDF. As to the kind of experiment: H1.0 immunofluorescence intensity relative to DMSO (% of DMSO); higher = stronger H1.0 induction, active = 120 or more. The method, boiled down:
as §1

Experiment [4] relates to HCC1569. As to the kind of experiment: H1.0 immunofluorescence intensity relative to DMSO (% of DMSO); higher = stronger H1.0 induction, active = 140 or more. In a few lines:
as §1

Structures are written as SMILES.
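For H1.0 immunofluorescence intensity relative to DMSO in this document: TDF is a line of transformed human dermal fibroblasts of mesenchymal origin.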
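For cell number relative to DMSO in this document: TDF denotes transformed human dermal fibroblasts of mesenchymal origin.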

`Br.CC1NCCc2cc(O)c(O)cc21` (centres undefined): the cell number stood at 100 in the experiment on HCC1569 [1] and 93.9 in the experiment with TDF [2]. For the same molecule, the H1.0 immunofluorescence intensity in the experiment on TDF [3] was 105 (inactive); with HCC1569 [4], 94.9 (inactive).
With `CN(C)C(=O)Oc1cc(OC(=O)N(C)C)cc(C(O)CNC(C)(C)C)c1` (centres undefined) [Bambuterol], the cell number in the experiment with HCC1569 [1] was found to be 101; in the experiment with TDF [2], 112. For the same molecule, the H1.0 immunofluorescence intensity with TDF [3] is 93.5 (inactive); in the experiment with HCC1569 [4], 106 (inactive).
For `CCOC(=O)c1ncn2c1C1CCCN1C(=O)c1cc(OC)ccc1-2` (centres undefined), in that order: 103, 108, 88.2 (inactive) and 102 (inactive).
For the molecule `CCCCCC=CCC=CCC=CCC=CCCCCCC(=O)NCCO` [Anandamide (22:4,n-6)], the figures for the cell number in the experiment on HCC1569 [1] and in the experiment on TDF [2] were 102 and 104, respectively. Also, the H1.0 immunofluorescence intensity is 102 (inactive) in the experiment on TDF [3] and 98.3 (inactive) in the experiment with HCC1569 [4].
For `Cl.c1ccc2c(N3CCNCC3)cccc2c1` [1-(1-Naphthyl)piperazine hydrochloride], in that order: 99.6, 94.3, 105 (inactive) and 106 (inactive).
For `CCN1CC2(OC(=O)c3ccccc3NC(C)=O)CCC(OC)C34C1C(CC23)C1(O)CC(OC)C2CC4C1(O)C2OC` (centres undefined) [Lappaconitine], in that order: 107, 103, 100 (inactive) and 94.3 (inactive).
For `O=c1cccc2n1CC1CNCC2C1` (single isomer, unassigned; (-)) [(-)-Cytisine], in that order: 103, 85.2, 102 (inactive) and 96.6 (inactive).
Take `CC12CCC3C(CCC4CC(O)CCC43C)C1CCC2=O` (centres undefined) [Androsterone]: the values for the cell number with HCC1569 [1] and in the experiment with TDF [2] were 95 and 113, respectively. The H1.0 immunofluorescence intensity was 91.7 (inactive) in the experiment with TDF [3] and 107 (inactive) in the experiment with HCC1569 [4].
Regarding `CN1C(=O)CCS(=O)(=O)C1c1ccc(Cl)cc1` (centres undefined) [Chlormezanone], the cell number in the experiment on HCC1569 [1] amounted to 101; with TDF [2], 108. Also, the H1.0 immunofluorescence intensity with TDF [3] is 85.9 (inactive); in the experiment with HCC1569 [4] it was 95.3 (inactive).
For `CCN1CC2(COC)C(O)CC(OC)C34C5CC6(O)C(OC)C(O)C(OC(C)=O)(C5C6OC(=O)c5ccccc5)C(C(OC)C23)C14` (centres undefined) [Aconitine], in that order: 99.9, 97.3, 96.5 (inactive) and 94.5 (inactive).
Taken in the same sequence, the figures for `Br.COC(=O)C1=CCCN(C)C1` were 102, 112, 89.8 (inactive) and 82.8 (inactive).
Taken in the same sequence, the figures for `CCOP(=O)(OCC)C(C)NC(=O)N(CCCl)N=O` (centres undefined) were 100, 80.1, 102 (inactive) and 90.6 (inactive).
`CS(=O)(=O)O.O.Oc1ccc2c3c1OC1c4oc5ccccc5c4CC4(O)C(C2)N(CC2CC2)CCC314` (centres undefined) [Naltriben methanesulfonate hydrate]: the cell number in the experiment with HCC1569 [1] was determined as 98.9; in the experiment on TDF [2] it was 101. Also, the H1.0 immunofluorescence intensity in the experiment on TDF [3] is 92.8 (inactive); with HCC1569 [4], 119 (inactive).
As to `CCCCCCC1C(=O)OC(C)C(NC(=O)c2cccc(NC=O)c2O)C(=O)OC(C)C1OC(=O)CC(C)C` (centres undefined) [Antimycin A1], the cell number in the experiment on HCC1569 [1] was 73.6; with TDF [2], 66.5. Further, the H1.0 immunofluorescence intensity was 113 (inactive) in the experiment with TDF [3] and 136 (inactive) in the experiment with HCC1569 [4].
Taken in the same sequence, the figures for `Fc1cc(F)c2c(c1)C1C=CCC1C(c1cccnc1)N2` (centres undefined) were 69.8, 52.7, 126 (active) and 169 (active).
For `CCCCCCCCCCCCCCCCOCC(O)COP(=O)([O-])OCC[N+](C)(C)C` (centres undefined), in that order: 101, 105, 97.4 (inactive) and 104 (inactive).

These data come from the supplement of paper PMC7156485.
